HEK293 viab = cell viability loss counter-screen; HEK-293-SNCA-luc viability, GF-AFC fluorescence, 24 h; Potency, µM (series often up to 57.1 µM), hits mostly cytotoxic; actives 0.12% (n = 150,000); further: nearly all actives have a fitted effect of over 30% in size
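HEK-293-SNCA-luc cells (1500/well) plated 24 h, then exposed 24 h to a dilution series; GF-AFC added 30 min at 37C, fluorescence 405/540 nm; normalised to medium-only and DMSO wells, Hill fit.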
IP6K1 inhibitor = IP6K1 kinase inhibition; activity change, % (series mostly up to about 58 µM); AID 1645851; actives 0.81% (n = 140,000); IP6K1 kinase, ADP-Glo luminescence, 2 h; stronger effect = lower value; in the data active means activity change below about -25%
Target sequence (Q92551 whole entry, looked up): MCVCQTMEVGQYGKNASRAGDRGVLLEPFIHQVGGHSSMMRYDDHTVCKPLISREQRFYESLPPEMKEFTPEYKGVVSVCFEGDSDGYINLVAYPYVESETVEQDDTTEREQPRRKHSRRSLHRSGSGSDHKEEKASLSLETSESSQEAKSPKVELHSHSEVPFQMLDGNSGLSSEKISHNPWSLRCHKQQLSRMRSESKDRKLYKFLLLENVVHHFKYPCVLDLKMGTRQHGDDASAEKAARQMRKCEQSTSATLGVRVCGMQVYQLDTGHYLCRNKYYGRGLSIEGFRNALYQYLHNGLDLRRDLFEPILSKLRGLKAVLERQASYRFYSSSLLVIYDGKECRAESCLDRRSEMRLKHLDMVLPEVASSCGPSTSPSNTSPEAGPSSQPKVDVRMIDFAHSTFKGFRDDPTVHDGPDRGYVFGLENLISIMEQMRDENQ
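ADP-Glo luminescence measures ADP made by human IP6K1 during a 2 h RT reaction with ATP/IP6 (mix at 1.3 mM/130 uM); top library doses 57.5 and 19.1 uM final.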
SNCA expr inh = SNCA gene expression inhibition; HEK-293 SNCA-luciferase knock-in, luminescence, 24 h; Potency, µM (doses to about 57.2 µM), most hits filed as inhibitors; actives 0.17% (n = 140,000); AID 1671194; further: nearly all actives have a fitted effect of over 45% in size
KDM5B inhibitor = KDM5B demethylase inhibition | KDM5B demethylase, FDH-coupled NADH fluorescence (FDH is formaldehyde dehydrogenase) | AID 1347165 | actives 2.6% (n = 220,000) | Potency, µM (top dose mostly 57.7 µM), hits mostly inhibitors | Q9UGL1; further: nearly all actives have a fitted effect of over 70% in size
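qHTS format, multiple compound concentrations. Buffer 50 mM HEPES pH 7.5/0.01% Tween-20; 200 nM KDM5BΔAP final; 10 min compound preincubation; substrate-mix levels 12.5 µM peptide, 25 µM α-KG, 0.25 mM NAD⁺; 30 min RT; ΔRFU.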
Large screens that a line does not name were inactive; ! = not active in a repeat. Only some compounds are listed: those with a hit (about 2.9% of all), similar ones and a draw of the others. Unless noted, the call rests on the fitted dose curve; in most records, active means well fitted curve in the direction sought with a large enough effect; inconclusive means small, poorly fitted or top-dose-only effect, or another doubt; inactive means no such curve, though single readings can be large; an effect the other way counts as inactive or inconclusive.

COc1cccc(C(=O)N[C@@H]2CN(c3ccccn3)C[C@H]2CN(C)C)c1OC	KDM5B inhibitor 28µM
CCc1ccc(CNC(=O)c2cc3c(N4CCCC4)nc(C)cn3n2)cc1	KDM5B inhibitor 25µM
COc1cccc(C(=O)c2sc(Nc3cc(C)cc(C)c3)nc2N)c1	none (no result: HEK293 viab, IP6K1 inhibitor, SNCA expr inh)
CCn1cc(CN2CCN(C(=O)c3cccs3)CC2)ccc1=O	KDM5B inhibitor 11µM
Cc1ccccc1CSc1nc2sc(C)c(C)c2c(=O)n1CCCN1CCOCC1	none (no result: HEK293 viab, IP6K1 inhibitor, SNCA expr inh)
CNC(=O)c1cc(-c2ccc([S+](C)(=O)[O-])cc2)cc2c1OCCN2Cc1cccnc1	KDM5B inhibitor 35µM
CNc1cc(C(=O)N[C@H](c2cccs2)C2CC(O)C2)ccn1 (stereo partly drawn)	KDM5B inhibitor 28µM
Cc1cccc(NC(=O)c2cc3n(n2)CC(c2ccc4c(c2)OCO4)OC3)c1 (stereo not drawn)	KDM5B inhibitor inconclusive
O=C(NCc1ccnc2[nH]ccc12)c1cncc(Br)c1	none
COc1ccccc1CC(=O)NCC(=O)N1CCN(c2ccccn2)CC1	KDM5B inhibitor 25µM
COC(=O)[C@]12CCC(C)(C)C[C@@H]1[C@@H]1C(=O)C=C3[C@@]4(C)C=C(C#N)C(=O)C(C)(C)[C@@H]4CC[C@@]3(C)[C@]1(C)CC2	HEK293 viab 14µM, SNCA expr inh 8.6µM (no result: IP6K1 inhibitor, KDM5B inhibitor)
O=C(CN1CCN(c2ccccn2)CC1)Nc1cc(F)ccc1F	none (no result: HEK293 viab, IP6K1 inhibitor, SNCA expr inh)
C[S+](=O)([O-])NCCn1ccc2cc(OC3CCN(C(=O)C4CCCC4)CC3)cnc21	KDM5B inhibitor 35µM
COCCNC(=O)c1nc2sccn2c1-c1cccnc1	none (no result: KDM5B inhibitor)
Cc1ccc(CCNC(=O)c2cc(-c3ccncc3)nc3ccccc23)cc1	none (no result: HEK293 viab, IP6K1 inhibitor, SNCA expr inh)
CCc1nc(-c2c3n(c(=O)n(Cc4ccccc4F)c2=O)CCCC3)no1	none
O=C(NCCc1ccc(Cl)cc1)c1nc2sccn2c1Br	none
Cn1ccc2c(C(=O)N[C@H](c3cccs3)C3CC(O)C3)cccc21 (stereo partly drawn)	none
COc1ccc(CN2C(=O)COC[C@H]2C(=O)Nc2cc(F)ccc2C)c(OC)c1	SNCA expr inh inconclusive (no result: KDM5B inhibitor)
O=C(c1ccccn1)N1CCN(Cc2ccc(=O)n(CC3CC3)c2)CC1	KDM5B inhibitor 16µM
O=C(NCc1ccc(Cl)nc1)c1ccc2ccnn2c1	KDM5B inhibitor 35µM
Fc1ccc(CN2CCC3(CC(Cc4ccccc4)=NO3)C2)cc1 (stereo not drawn)	KDM5B inhibitor 32µM
O=C(CC1CCCN(c2cnn(CC3CC3)c(=O)c2)C1)Nc1ccccc1F (stereo not drawn)	none
O=C(c1cc(Br)cn2ccnc12)N1CCOCC1	KDM5B inhibitor 28.2µM!
Nc1c(C(=O)NC2CCCC2)nnn1-c1ccccc1	none (no result: HEK293 viab, IP6K1 inhibitor, SNCA expr inh)
O=C(NCc1ccccc1F)c1cc(Br)cn2ccnc12	KDM5B inhibitor 22µM
COc1cccc(Nc2ncc(-c3cccc(N(C)C)c3)c3c2OCC3)c1	KDM5B inhibitor 22µM
Cc1ccc2c(C(=O)Nc3ccc(F)cc3)cnn2c1	KDM5B inhibitor inconclusive
COc1ccc(CNC(=O)c2cccc(Oc3ccccc3)c2)cc1	none (no result: HEK293 viab, IP6K1 inhibitor, SNCA expr inh)
CCOC(=O)c1cccc(NC(=O)N2CC[C@@H](CC(=O)Nc3ccccc3)[C@@H](CC)C2)c1	none
CC1(COc2ccc(-c3nc(COc4ccccc4)no3)cn2)CCCNC1 (stereo not drawn)	KDM5B inhibitor inconclusive
c1ccc(OCCn2c(CN3CCCCCC3)nc3ccccc32)cc1	none (no result: HEK293 viab, IP6K1 inhibitor, SNCA expr inh)
COc1ccc(-c2nnc3ccc(NC4CCCCC4)nn23)nc1	KDM5B inhibitor 32µM
O=c1c2c(n(Cc3cccnc3)n1CCc1ccccc1)CN(CC1CC1)CC2	SNCA expr inh inconclusive, KDM5B inhibitor inconclusive
Cc1nc(NCC2CC2)ncc1C(=O)O	KDM5B inhibitor 22.4µM
CNC(=O)c1ccc2c(c1)NC(C)(COc1ccccc1)CO2 (stereo not drawn)	KDM5B inhibitor 32µM
Cc1ccc(C(=O)N2CCC3(CC2)N=C(c2ccc(C)cc2)NO3)cc1	none
COCCNC(=O)c1nc(-c2cccc(C(F)(F)F)c2)c2cnccn12	KDM5B inhibitor 25µM
Cc1cc(/C=C/C(=O)c2ccc3ccccc3c2)c(C)s1	none (no result: HEK293 viab, IP6K1 inhibitor, SNCA expr inh)
CN1CC(=O)N(C2CCCNC2)Cc2c1ncnc2N(C)Cc1ccc(F)cc1 (stereo not drawn)	KDM5B inhibitor 22µM
O=C(c1cc(Br)cn2ccnc12)N1CCC(N2CCCCCC2=O)CC1	KDM5B inhibitor 25.1µM
COCCN1CCC2(CCC1=O)CN(c1ccc(C#N)cn1)CCN2C (stereo not drawn)	HEK293 viab inconclusive, SNCA expr inh inconclusive, KDM5B inhibitor 28.2µM
Cc1ccc(-c2cc3c(ccn3Cc3cccnc3)c(C3=CCOCC3)n2)cn1	KDM5B inhibitor 35µM
COc1ccc(CCN(C)C2CCCN(c3ncccc3C#N)C2)cc1OC (stereo not drawn)	KDM5B inhibitor 25.1µM
COCc1nnc2n1CCC(NC(=O)c1ccc3cc[nH]c3c1)CC2 (stereo not drawn)	KDM5B inhibitor 28µM
CNC(=O)c1cc(C)nc2onc(C3CCCN(C(=O)c4ccc(F)cc4)C3)c12 (stereo not drawn)	none (no result: HEK293 viab, SNCA expr inh, KDM5B inhibitor)
CN(Cc1ccccc1)[C@@H]1C[C@@H]2COCC[C@]2(c2ccccc2)C1	none (no result: HEK293 viab, SNCA expr inh, KDM5B inhibitor)
COc1ccc(CC(=O)NCC(=O)N2CCN(c3ccccn3)CC2)cc1	KDM5B inhibitor 32µM
CCCNc1nc2ccccc2nc1C(=O)Nc1cccc(Cl)c1	none (no result: HEK293 viab, IP6K1 inhibitor, SNCA expr inh)
COc1cc(F)cc(-c2cccc(COc3cnc4c(ccn4CC(=O)O)c3)c2)c1	KDM5B inhibitor 35µM
O=C(Nc1ccc(S(=O)(=O)N(Cc2ccccc2)c2ccccc2)cc1)c1ccccc1F	none
Cc1ccc(SCc2cc(=O)oc3c(C)c(C)ccc23)cc1	none (no result: HEK293 viab, IP6K1 inhibitor, SNCA expr inh)
CC(=O)NCC1CCCN(Cc2ccc(-c3ccccc3C#N)o2)C1 (stereo not drawn)	SNCA expr inh inconclusive, KDM5B inhibitor 28µM
COc1ccc(-c2ccc3nnc(CNC(=O)c4ccc(C)cc4C)n3n2)cc1	KDM5B inhibitor 28µM
CCOC(=O)[C@H]1[C@@H](O)C(=O)N(Cc2ccccc2)C12CCN(C(=O)C(C)C)CC2	none (no result: HEK293 viab, SNCA expr inh, KDM5B inhibitor)
COc1ccc(-c2nc3cc(C)ccc3cc2CN2CCCC(OC)C2)cc1 (stereo not drawn)	KDM5B inhibitor 25µM
CCN(Cc1ccncc1)C(=O)CCC[C@@H]1[C@H]2CCCN3CCC[C@@H](CN1Cc1cccnc1)[C@@H]23	KDM5B inhibitor 28µM
O=C(c1ccc(F)cc1)N1CCN(c2nccc(Nc3ccccc3F)n2)CC1	none (no result: KDM5B inhibitor)

From PubChem
